Source: PubChem (National Center for Advancing Translational Sciences (NCATS))
Compounds with a hit are over-represented: about 5.3% of the library has one in this group of screens.
BAZ2B inh: inhibitors of human BAZ2B bromodomain; Q9UIF8; AlphaScreen BAZ2B-H3K14Ac peptide displacement; Potency, µM (highest dose often 114 µM), for the others: at the top dose activity change, negative = inhibition, usual class: inhibitors; actives 4.4% (n = 360,000); AID 504333; note: potency is the fitted concentration of half-maximal effect; % is set by controls: 0 for no effect and ±100 for the full control effect; nearly all actives have a fitted effect of over 60% in size
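Protein-peptide AlphaScreen: BAZ2B 50 nM, b-H3K14Ac 50 nM, 1x PBS pH 7.4 + 0.01% Tween-20. Preincubation 30 min RT; cpd 30 min RT (top 110 uM); beads 20 min RT, light-protected.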
CtBP-E1A blk: inhibitors of CtBP/E1A interaction; AlphaScreen GST-E1A/His-CtBP binding, 1536-well; stronger effect = lower value; activity change, % (no concentration beside the values); actives 0.49% (n = 340,000); in the data active = activity change below about -65%; inconclusive = mostly about -30% to -63%; note: % is set by controls: 0 for no effect and ±100 for the full control effect
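Steps: dispense buffer (Tris pH 8.0, NaCl 300 mM, TCEP 1 mM, BSA, Tween 20); add 5X protein mix (GST-E1A, His-CtBP, 125 nM each); pin 23 nL compound; 2 h at 37 °C, dark; add 5X beads (50 ug/mL); 1 h; read.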
HP1b binding inh: HP1-beta chromodomain-methylated histone interaction inhibition; P83916; AlphaScreen HP1-beta / biotin-H3K9me3 peptide binding; Potency, µM (doses to about 114 µM), for the others: at the top dose activity change, negative = inhibition, usual class: inhibitors; actives 0.56% (n = 390,000); AID 540317; note: potency is the fitted concentration of half-maximal effect; nearly all actives have a fitted effect of over 70% in size
Target sequence (P83916 whole entry, looked up): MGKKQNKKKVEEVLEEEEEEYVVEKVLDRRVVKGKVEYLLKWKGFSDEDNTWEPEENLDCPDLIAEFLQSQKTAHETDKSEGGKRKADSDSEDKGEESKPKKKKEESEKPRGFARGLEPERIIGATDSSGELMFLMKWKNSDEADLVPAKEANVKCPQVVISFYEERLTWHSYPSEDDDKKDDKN
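AlphaScreen: HP1-beta (50 nM) preformed 30 min with biotin-H3(1-18)K9me3 peptide (50 nM) in PBS pH 7.4, 0.01% Tween-20. Compound added for 30 min at RT, then streptavidin donor/nickel chelate acceptor beads (10 ug/mL) for 30 min.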
Six1-Eya2 blk: blocks human Six1 binding to Eya2 | Q15475+O00167 | AID 651725 | AlphaScreen GST-Six1/His-Eya2 binding, biochemical; stronger effect = lower value | actives 0.56% (n = 360,000) | activity change, % (no concentration beside the values); in the data active = activity change below about -65%; inconclusive = mostly about -30% to -63%; note: % is set by controls: 0 for no effect and ±100 for the full control effect
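AlphaScreen luminescence read after one hour at 37 °C in darkness. Pin-transferred compounds met GST-Six1 and His-Eya2 protein (5X stock 250 nM/500 nM) plus glutathione donor and Ni-chelate acceptor beads (5X, 50 ug/mL).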
TDP1 inh: TDP1 (human) enzyme inhibition | Q9NUW8 | recombinant TDP1, AlphaScreen DNA substrate cleavage | Potency, µM (series often up to 130 µM), inactives show top-dose activity change, negative = inhibition, hits mostly inhibitors | actives 0.28% (n = 350,000) | AID 485290; note: potency is the fitted concentration of half-maximal effect; % is set by controls: 0 for no effect and ±100 for the full control effect; nearly all actives have a fitted effect of over 40% in size
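AlphaScreen read-out: signal falls as enzyme removes the 3' tyrosine-FITC from a 5'-biotinylated DNA oligo (15 nM, 5 min, RT). Enzyme was E. coli-made recombinant Tdp1 at 1 nM, exposed to compound for 15 min beforehand; beads 10 ug/ml, 10 min.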
JMJD2A Tudor: JMJD2A Tudor domain (human) inhibition | O75164 | AlphaScreen JMJD2A-Tudor / H3K4me3 peptide binding | Potency, µM (top dose mostly 114 µM), without a hit: at the top dose activity change, negative = inhibition, actives largely listed as inhibitors | actives 4.4% (n = 390,000); note: potency is the fitted concentration of half-maximal effect; % is set by controls: 0 for no effect and ±100 for the full control effect; nearly all actives have a fitted effect of over 50% in size
An asterisk follows results filed as active; u = inconclusive; x = no result given; [ ] = remark or other dose. Unless noted, calls come from the whole dose curve; as a rule, active = well fitted inhibition curve with a large enough effect; inconclusive = small, poorly fitted or top-dose-only effect; inactive = no such curve, though single readings can be large or run the other way.

SMILES	BAZ2B inh	CtBP-E1A blk	HP1b binding inh	Six1-Eya2 blk	TDP1 inh	JMJD2A Tudor
Cc1ccc(NC(=S)NCC23C=CC(O2)C2C(=O)N(c4ccc(C)cc4)C(=O)C23)cc1 (stereo not drawn)	-27%	1	u	-17	10%	89µM*
Cc1cccc(N2CCN(C(=O)CN3C(=O)COc4ccc(S(=O)(=O)N5CCC(C)CC5)cc43)CC2C)c1 (stereo not drawn)	-16%	x	42%	x	4%	-18%
Nc1ccccc1C(=O)C[C@H](N)C(=O)O	x	4	2%	-3	1%	18µM*
COc1ccc(N2CCN(c3ncnc4scc(-c5ccc(C)cc5)c34)CC2)cc1	11µM*	-22	u	u	4%	25µM*
COc1ccc2nc3cc(Cl)ccc3c(Nc3cc(CN4CCCC4)c(O)c(CN4CCCC4)c3)c2n1	40µM*	x	x	x	x	x
CCCCCCCC#Cc1ccccc1/C=N/S(=O)c1ccc(C)cc1 (stereo not drawn)	25%	x	171%	17	17%[21 µM]	8.9µM*
O=C(Nc1ccccc1Br)N1CCC(CN2CCCC2)CC1	4%	x	3%	x	3%	-21%
CCC(C)OC(=O)c1[nH]c2c(c1C)C(=O)CC(c1ccc(N(C)C)cc1)C2 (stereo not drawn)	u	-17	-6%	-28	5%	u
COc1ccc2c(c1)C(=NN)c1cc(OC)ccc1-2	40µM*	-9	-20%	-17	2%	56µM*
CCCN(CCC)CCCNC(=O)c1nn(C)c2c1CS(=O)(=O)c1ccccc1-2	-16%	x	17%	x	4%	-5%
CCN(CC)S(=O)(=O)c1cccc(NC(=O)c2ccc(-n3nc(C)cc3C)cc2)c1	-26%	-70*	-17%	-6	5%	-24%
O=C(Cn1ncc2ccsc2c1=O)N1CCN(c2ccccc2F)CC1	-1%	x	15%	x	4%	-24%
FC(F)(F)c1cccc(N2CCN(c3ncnc4c3nc3n4CCCC3)CC2)c1	-9%	x	24%	x	-1%	-6%
COc1cc(C(=O)Nc2ccc(NC(=O)C(C)C)nc2)cc(OC)c1OC	79µM*	2	26%	3	3%	-22%
COc1ccc(OC)c(S(=O)(=O)NCC(c2cccs2)S(=O)(=O)c2ccc(F)cc2)c1 (stereo not drawn)	16%	x	59%	x	5%	-22%
COc1ccc(N2CCN(C(c3ccccc3OC)c3nnnn3Cc3ccco3)CC2)cc1 (stereo not drawn)	40µM*	-29	-47%	u	8%	50µM*
CCOc1cc(/C=C2\C(=N)N3N=C(S(=O)(=O)CC)SC3=NC2=O)ccc1OC(=O)c1ccco1	u	x	28%	-26	5%	-5%
COc1cc(/C=C2\C(=N)N3N=C(S(C)(=O)=O)SC3=NC2=O)ccc1OCCOc1ccccc1C	56µM*	2	u	3	x	u
CNC(=S)NNc1nc(N2CCOCC2)nc(N2CCOCC2)n1	-7%	-2	u	15	6%	25µM*
COc1cccc(NC(=O)CN(C)CC(=O)Nc2ccccc2-c2ccccc2)c1	79µM*	-9	u	1	-4%	22µM*
Oc1ccc(-c2nc3ccccn3c2Nc2ccc3c(c2)OCCO3)cc1	40µM*	x	-37%	x	8%	50µM*
COc1ccc2cc(-c3nnc(Nc4ccccc4)s3)c(=O)oc2c1	13%	x	35%	x	-5%	-1%
Cc1ccc(C)c(OCCCCn2ccnc2)c1	u	1	9%	-5	5%	u
CCCC(=O)Nc1nnc(-c2ccc3c(c2)OCCO3)o1	79µM*	-5	-7%	-6	1%	u
C/C(=N\NC(=O)c1ccc(NS(=O)(=O)c2cccs2)cc1)c1ccc(O)cc1O	10µM*	u	36%	u	3%	-16%
SMILES	BAZ2B inh	CtBP-E1A blk	HP1b binding inh	Six1-Eya2 blk	TDP1 inh	JMJD2A Tudor
O=C(O)c1cc(F)c(S(=O)(=O)N2CCN(S(=O)(=O)c3ccc4c(c3)OCCO4)CC2)cc1F	x	x	x	x	-4%	-35%
CCOC(=O)c1c(=O)n(O)c2ccc(OC)cc2[n+]1[O-]	u	-1	3%	-4	-2%	50µM*
Oc1cc(CNC2CCCCC2)c(O)cc1CNC1CCCCC1	x	-12	14µM*	-7	x	22µM*
COc1ccc(CN2CCN(C(=O)c3cccc4ccccc34)CC2)cc1Br	50µM*	-16	-17%	-14	x	18µM*
CC12CCCCC1N(O)C(=O)C(=O)N2O (stereo not drawn)	u	7	4%	-3	11%	79µM*
C=CCC(C)(O)c1ccc(OC)cc1 (stereo not drawn)	x	x	x	x	4%	x
COc1ccc(Nc2ncccc2C(=O)NCc2ccccc2)cc1	u	-10	-3%	-23	10%	u
N#Cc1c(-c2ccccc2)cc(-c2ccccc2)nc1SCC(O)CS(=O)(=O)Cc1ccc(Cl)cc1 (stereo not drawn)	-14%	x	u	x	1%[12.3 µM]	u
COCCNCC(=O)Nc1nc(C)cs1	32µM*	50	15%	0	-1%	u
CCN(CC)S(=O)(=O)c1cccc(NC(=O)CNC2CCCCCC2)c1	79µM*	x	2%	5	x	50µM*
Cc1ccc(C)c(NCc2n[nH]c(=S)n2-c2ccccc2)c1	-2%	3	-5%	2	3%	u
Cc1ccc(C(=O)Nc2ccc(N3CCCC3)cc2)c(C)c1	u	-9	u	-16	x	50µM*
CC[C@H](C)[C@H](NC(=O)[C@H](Cc1ccc(O)cc1)NC(=O)[C@@H](NC(=O)[C@H](CCCN=C(N)N)NC(=O)[C@@H](N)CC(=O)O)C(C)C)C(=O)N[C@@H](Cc1cnc[nH]1)C(=O)N1CCC[C@H]1C(=O)O	x	x	x	x	10%	x
CC(C)c1nc2sc3c(SCC(=O)NCc4ccco4)ncnc3c2c2c1CCC2	56µM*	-25	-5%	-26	-10%	56µM*
Cc1nc(N2CCCCC2)c2ccsc2n1	5µM*	4	u	5	-11%	0.79µM*
CCn1c(=O)c(C(=O)Nc2ccc(C(C)=O)cc2)nc2ccccc21	4%	x	27%	x	5%	-4%
CCOc1ccccc1OCCCn1c(-c2ccc(Cl)cc2)nc2ccccc2c1=O	15%	x	42%	x	x	-6%
CCC(Sc1nnc2c3ccccc3n(C)c2n1)C(=O)Nc1nnc(C(C)C)s1 (stereo not drawn)	2%	x	24%	x	-2%	-3%
Cc1ccc(CS(=O)(=O)Cc2ccc(C(=O)NCCc3ccc(Cl)cc3)o2)cc1	2%	x	32%	x	5%	-3%
COCCN(C(=O)COC(=O)Cc1coc2cc(C)ccc12)c1c(N)n(Cc2ccccc2)c(=O)[nH]c1=O	u	-21	7%	-9	28µM*	-26%
